Assay outcomes as filed in PubChem BioAssay.
Compounds with a hit are over-represented: about 11% of the library has one in this group of screens.
Pf growth 96h: inhibits malaria parasite growth, 96 h | P. falciparum luciferase reporter growth, 96 h | Potency, µM (titrated, usually from 28.7 µM), without a hit: at the top dose activity change, negative = inhibition, actives largely listed as inhibitors | AID 504834 | hit rate 6.9% among 320,000
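Luminescence readout: decreased luciferase signal marks inhibited growth of reporter-expressing P. falciparum in infected red cells (2% hematocrit, 0.05% parasitemia final), exposed to compound two generations (96 h, 37 C, 5% CO2).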
AmpC detergent: blocks E. coli AmpC beta-lactamase in detergent assay. AmpC hydrolysis of nitrocefin, absorbance 480 nm, 0.01% Triton. Potency, µM (highest dose often 114 µM), inactives show top-dose activity change, negative = inhibition, most hits filed as inhibitors. hit rate 0.041% among 370,000. P00811;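 also: 0% = no-compound wells and -100% = no-enzyme wells; nearly all actives have a fitted effect of over 25% in size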
Target sequence (P00811 whole entry, looked up): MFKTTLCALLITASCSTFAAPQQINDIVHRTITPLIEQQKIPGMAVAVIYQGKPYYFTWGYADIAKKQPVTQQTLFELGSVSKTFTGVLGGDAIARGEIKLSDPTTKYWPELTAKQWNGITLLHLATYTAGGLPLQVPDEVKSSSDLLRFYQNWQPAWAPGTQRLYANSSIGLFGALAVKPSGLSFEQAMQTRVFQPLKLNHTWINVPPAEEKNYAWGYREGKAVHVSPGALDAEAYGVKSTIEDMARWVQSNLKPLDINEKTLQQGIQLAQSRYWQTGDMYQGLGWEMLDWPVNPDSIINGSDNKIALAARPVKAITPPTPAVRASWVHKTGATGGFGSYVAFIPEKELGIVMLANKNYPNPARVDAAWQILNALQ
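20 mM phosphate pH 7.0 + 0.01% (detergent screen) or 0.0001% Triton X-100; 5.3 nM AmpC reagent; cpd preinc 15 min RT; nitrocefin (800 uM stock) to start; A480 q20 s × 4 min; Activity was normalised to no-enzyme and no-compound control wells.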
Pf growth 48h: P. falciparum growth inhibition at 48 hours (one generation); Potency, µM (titrated, usually from 28.7 µM), without a hit: at the highest dose activity change, negative = inhibition, actives largely listed as inhibitors; hit rate 5.9% among 310,000; P. falciparum luciferase growth in erythrocytes, 48 h
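Luciferase-expressing parasites in RBCs, 2% Hct / 0.1% parasitemia final; RPMI 1640 + 0.5% Albumax; 37 C, 5% CO2, one generation; luminescence read-out, lower signal = inhibition.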
AMA1 RON2 block: inhibitors of Plasmodium falciparum AMA1-RON2 interaction | hit rate 0.2% among 360,000 | AID 720542 | Potency, µM (doses to about 58.2 µM), for inactives: at the highest dose activity change, negative = inhibition, usual class: inhibitors | AlphaScreen AMA1-biotinylated RON2 peptide binding;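 also: 0% = vehicle wells and -100% = peptide control; nearly all actives have a fitted effect of over 45% in size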
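AMA1 (3D7) with his tag at 25 nM final met compounds first, then biotinylated RON2 peptide at 25 nM; detection used donor plus acceptor beads, 10 µg/mL apiece, read by AlphaScreen after 30 min at room temperature.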
HCV inhibitor: inhibitors of hepatitis C virus infection. Huh7.5.1 HCVcc-Cre infection, luciferase reporter, 44 h. Potency, µM (doses to about 41.8 µM), for inactives: at the highest dose activity change, negative = inhibition, most hits filed as inhibitors. hit rate 3.4% among 340,000. AID 651820
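Luciferase read-out (15 sec integration) after a 15 min room-temperature substrate step quantifies HCVcc-Cre infection. Cells, 1,000 per well, had compound added 4 h post-plating, then virus at ~0.5 moi, and were cultured 44 h.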
AmpC no deterg: blocks E. coli AmpC beta-lactamase in detergent-free assay | P00811 | AmpC nitrocefin hydrolysis, absorbance 480 nm, 0.0001% Triton | Potency, µM (highest dose often 57.1 µM), without a hit: at the highest dose activity change, negative = inhibition, hits mostly inhibitors | hit rate 0.52% among 330,000 | AID 485341;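 also: plate controls were no compound for no effect and no enzyme for full effect; nearly all actives have a fitted effect of over 20% in size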
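AmpC (5.3 nM in the dispensed reagent) in 20 mM phosphate pH 7.0 with 0.01% (detergent screen) or 0.0001% Triton X-100 was preincubated with compounds for 15 min at room temperature. Nitrocefin was then added from an 800 uM solution, and hydrolysis was followed at 480 nm.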
The depositor's hits bear a star; ? = inconclusive; · = no result shown; [ ] = another dose, or the depositor's remark. Calls follow the shape of the dose curve; as a rule, active = well fitted curve in the direction sought with a large enough effect; inconclusive = small, poorly fitted or top-dose-only effect, or another doubt; inactive = no such curve, though single readings can be large; an effect the other way counts as inactive or inconclusive. Unless noted, % is scaled to controls: 0 for no effect and ±100 for the full control effect; potency is read from the fitted curve at half-maximal effect.

SMILES | Pf growth 96h | AmpC detergent | Pf growth 48h | AMA1 RON2 block | HCV inhibitor | AmpC no deterg
O=C(NNc1c2ccccc2nc2ccccc12)c1ccccc1O | 10µM* | ? | ? | -19% | 8.9µM* | -51%
Oc1cccnc1CN1CCCCC1 | · | · | · | 16% | 31% | ·
CCCCCCSc1cc(-c2nc3cnccn3c2NCc2ccccc2)ccc1OC | 5.9µM* | 0% | 7.4µM* | 12% | 17% | 7%
Cc1nn(-c2cccc(Cl)c2)c(Cl)c1/C=N/NC(=O)c1cccs1 | ? | 1% | 10µM* | 1% | -12% | -19%
COc1cc2sc(-c3ccc(S(C)(=O)=O)cc3)c(-c3ccc4c(c3)OCO4)c2cc1OC | · | · | · | 1% | 2.8µM* | 6%
Cc1cc(NC(=O)c2cnn3c(C(F)(F)F)cc(-c4ccccc4)nc23)no1 | 0% | ? | ? | -3% | 7.1µM* | -1%
CCN(CC(=O)Nc1cc(Cl)ccc1C)C(=O)C1CCN(c2ncnc3sc(C)c(C)c23)CC1 | · | · | · | 9% | · | ·
OCC1(Cc2ccccc2)CCN(Cc2cnc(-c3cccc4ccccc34)nc2)CC1 | 32% | 13% | ? | -17% | -25% | 154%
CC(=O)c1ccc(NC(=S)Nc2ccc(Br)c(Cl)c2)cc1 | -1% | -7% | -1% | 41% | -16% | -41%
CN(C)/C=N/c1c(C#N)cnn1-c1ccccc1 | · | ? | · | -3% | -8% | -17%
C[n+]1ccc(C(=O)Nc2ccccc2Cl)cc1 | 13µM* | -11% | 20% | 3% | 3% | -22%
O=[N+]([O-])c1cccc(-c2c[n+]3c(n2-c2ccccc2)SCC3)c1 | 1µM* | -11% | 1µM* | 4% | -11% | -35%
CCN(CC)CCCNC(=O)CNC(=O)c1nn(-c2ccc(OC)cc2)c(=O)c2ccccc12 | 9.3µM* | 2% | -14% | 0% | -15% | -25%
Cc1[nH]nc(C(F)(F)F)c1N=NN1CCOCC1 | · | · | · | 10% | 16µM* | ·
COc1ccc(C(=O)Nc2cccc(NC(=O)c3ccc(OC)c(OC)c3)n2)cc1OC | -15% | ? | 10µM* | -2% | ? | 142%
O=C(O)c1cc(O)ccc1O | · | · | · | 0% | 2% | ·
COc1nc(Oc2ccc(=O)n(-c3ccccc3)n2)nc(N(C)C)n1 | · | -7% | · | · | · | ·
Cc1ccccc1CC1(CO)CCCN(C(=O)c2ccccc2N(C)C)C1 (centres undefined) | 0.93µM* | 3% | ? | -6% | -9% | 121%
CCOC(=O)N1CCN(c2ncnc3c2oc2nc(C(C)C)c4c(c23)CCC4)CC1 | -23% | 4% | 7% | -18% | -9% | -11%
C=CCSc1nc2sc3c(c2c(=O)n1-c1ccc(C)cc1)CCN(C)C3 | 1.5µM* | -1% | 3.7µM* | -7% | ? | 46%
COc1ccc(C2C=C(C34CC5CC(CC(C5)C3)C4)NC(=S)N2)cc1 (centres undefined) | 12µM* | 1% | 9.3µM* | 39% | -16% | -34%
O=c1c2ccccc2[nH]c(=S)n1CCCN1CCN(C2CCCCC2)CC1 | · | -2% | 13µM* | 1% | -12% | -29%
CCc1ccc(NC(=O)c2cc3c(=O)n(Cc4cccs4)ccc3nc2C)cc1 | · | 12% | · | · | · | ·
CCOc1ccc(NC(=O)Cn2cnc3sc(C)c(S(=O)(=O)N4CCN(c5ccccc5OC)CC4)c3c2=O)cc1 | · | 7% | · | · | · | ·
